TEAD-YAP block = TEAD-YAP interaction inhibition; HEK-TIYL cells, TEAD-Gal4/YAP UAS-luciferase luminescence; inhibition, % at 9.12 µM; hit rate 1.4% among 640,000; AID 1259422; in the data active = inhibition above about 32%;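 note: 0% = median of test compound wells and 100% = reference inhibitor wells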
MITF inh = human MITF inhibition, primary screen. inhibition, % at 2.6 µM. AID 1259374. AlphaScreen MITF homodimerization, bead proximity signal. O75030. hit rate 0.91% among 650,000; in the data active = inhibition above about 50%;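 note: 0% = vehicle wells with protein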
GPR151 ag = activates the human receptor GPR151; PathHunter beta-arrestin GPR151 cells, luminescence; Q8TDV0; activation, % at 11.2 µM; hit rate 1% among 650,000; in the data active = activation above about 4.9%;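 note: 0% = median of compound wells and 100% = cells with positive control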
Target sequence (Q8TDV0 whole entry, looked up): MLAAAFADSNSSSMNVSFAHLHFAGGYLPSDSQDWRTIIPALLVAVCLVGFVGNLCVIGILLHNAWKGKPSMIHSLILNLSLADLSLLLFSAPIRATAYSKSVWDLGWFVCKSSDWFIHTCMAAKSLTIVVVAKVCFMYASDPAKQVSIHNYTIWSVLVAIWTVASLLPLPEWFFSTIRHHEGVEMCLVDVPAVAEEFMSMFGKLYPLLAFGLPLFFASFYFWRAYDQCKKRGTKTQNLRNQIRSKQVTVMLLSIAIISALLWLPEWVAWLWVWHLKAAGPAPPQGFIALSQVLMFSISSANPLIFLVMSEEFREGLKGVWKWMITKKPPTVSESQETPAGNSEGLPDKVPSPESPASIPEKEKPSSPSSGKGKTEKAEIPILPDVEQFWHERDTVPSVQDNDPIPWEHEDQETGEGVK
FBW7 act = human FBW7 E3 ligase activation, primary screen. normalized activity (activation), % at 26.1 µM. AlphaScreen FBW7–phospho-cyclin E peptide binding, activator screen. hit rate 0.13% among 650,000; in the data active = normalized activity above about 1.9%;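 note: purified mutant Fbw7 with reduced substrate affinity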
MITF confirm = confirmation of human MITF inhibitors; shares compounds with MITF inh; AlphaScreen MITF homodimerization, biotin/His-MITF beads; inhibition, % at 2.6 µM; hit rate 16% among 4,700;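 active = inhibition above a cutoff derived from the DMSO control wells, cut at about 28% in these data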;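 note: 0% = MITF dimer wells with DMSO only; inhibitors lower the bead chemiluminescence by keeping MITF from dimerizing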
AS interf ctr = counter-screen: compounds optically interfering with AlphaScreen. shares compounds with MITF inh. LysRS AlphaScreen counterscreen, signal interference, triplicate. inhibition, % at 2.6 µM. hit rate 7.6% among 4,700. AID 1259376;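 active = inhibition above a cutoff derived from the DMSO control wells, cut at about 30% in these data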
* = called active by the depositor; . = not tested or not shown. An excerpt weighted towards active compounds, which were near 3.4% of everything screened.

SMILES	TEAD-YAP block	MITF inh	GPR151 ag	FBW7 act	MITF confirm	AS interf ctr
CC(NC(=O)c1cc(-c2ccccc2Cl)nc2ccccc12)c1ccccc1 (stereo unspecified)	18	15	0	0	.	.
Cc1ncc(CO)c2cc(C(=O)Nc3ccccc3F)c(=N)oc12	2	11	5	0	.	.
CCN1CCN(CCOc2ccc(Br)cc2C)CC1	-4	57*	-1	0	17	9
CC(=O)c1ccc(OCC(=O)Nc2ccc(Br)cc2)cc1	-6	10	1	1	.	.
COc1ccc(-n2ncc3c(Nc4ccc(F)cc4)ncnc32)cc1	-2	0	4	0	.	.
CSCCC(=O)N1CCCC(C(=O)Nc2ccc(-c3cccc(F)c3)cc2)C1 (stereo unspecified)	-7	5	2	0	.	.
CC(NC(=O)C1CCN(Cc2ccccc2)CC1)c1ccccc1 (stereo unspecified)	4	53*	0	0	10	7
COc1ccc(Cl)cc1NC(=O)CN1CCN(CC(=O)c2ccco2)CC1	1	53*	1	0	8	12
OC(CN1CCOCC1)CN1CCN(Cc2ccc3c(c2)OCO3)CC1 (stereo unspecified)	-1	76*	0	0	7	10
COCCNC(=O)CCCCn1c(=S)[nH]c2c([nH]c3ccc(OC)cc32)c1=O	4	52*	-1	1	-8	41*
C=CCNC(NC(=O)c1ccco1)C(Cl)(Cl)Cl (stereo unspecified)	-1	0	0	0	.	.
CCN1CCN(C2CCN(Cc3cc(OC)ccc3OC)CC2)CC1	10	61*	0	0	-5	-6
COc1ccc(CCc2nc3ccccc3c(=O)o2)cc1	-35	8	-4	0	.	.
CCc1ccc2nc(SCC(=O)Nc3nc(C)c(C)s3)c(C#N)cc2c1	-2	84*	-1	-1	22	56*
COc1cc(OC)c(OC)cc1CN1CCN(Cc2ccccc2C)CC1	1	74*	1	0	-13	3
CCCS(=O)(=O)N1CCN(Cc2ccc3c(c2)OCO3)CC1	-6	53*	-1	0	10	18
CCN1CCN(CC(=O)c2ccc(Cl)s2)CC1	9	74*	-1	0	0	8
COc1ccccc1N1CCN(C2CCN(C(=O)c3cccc4ccccc34)CC2)CC1	9	75*	0	0	-1	4
Cc1cc(NC(=O)CN2CCCCC2)c2ccccc2n1	4	51*	1	0	21	-8
COc1ccc(OC)c(-n2cnc3cc(C(=O)NCc4ccco4)ccc32)c1	-12	75*	0	0	20	6
O=C(N/N=C/c1ccccc1O)c1ccc(F)cc1	-34	27	0	0	.	.
O=C(Nc1ccc2oc(-c3ccc(I)cc3)nc2c1)c1ccc2c(c1)OCCO2	-17	-10	-1	0	.	.
Cc1ccc(N2CC(NC(=O)c3ccccc3[N+](=O)[O-])CC2=O)cc1C (stereo unspecified)	5	3	1	0	.	.
Cc1ccc(Cl)c(OCCN2CCNCC2)c1	-9	5	0	0	.	.
CC(C)c1ccc(C2C=C(Nc3cccc(Cl)c3)C(=O)N2c2cccc(Cl)c2)cc1 (stereo unspecified)	-2	13	1	0	.	.
SMILES	TEAD-YAP block	MITF inh	GPR151 ag	FBW7 act	MITF confirm	AS interf ctr
COc1ccc(CN2CCN(CC3CC=CCC3)CC2)c(OC)c1OC (stereo unspecified)	12	66*	1	0	-19	-2
Cn1c(-c2ccc(Cl)cc2)cnc1NCc1ccc(C#N)cc1	-7	54*	-1	0	-10	-13
COc1cccc(CN2CCN(Cc3ccc(OC)c4ccccc34)CC2)c1OC	-3	70*	2	0	7	13
COc1cc(/C=N/NC(=O)c2cncc(Br)c2)cc(Br)c1O	-4	7	-1	0	.	.
Cc1ccc(C(=O)[C@@H]2[C@@H](c3ccccc3F)C(C#N)(C#N)[C@H]3C=Cc4ccccc4N23)cc1	-12	-7	0	0	.	.
CC(Nc1cccc(F)c1)C(=O)NC(=O)NC1CCCCC1 (stereo unspecified)	6	0	-1	0	.	.
O=[N+]([O-])c1ccccc1S(=O)Cc1ccccc1Cl (stereo unspecified)	0	-2	2	0	.	.
Cc1ccc2nc(-c3cc4ccccc4oc3=O)cn2c1	-36	-2	-5	0	.	.
CC(C)NC(=O)NC(=O)CSc1nnc(N)s1	-3	64*	0	0	1	-3
c1cc(-c2cc(NCCCn3ccnc3)nc(-c3ccncc3)n2)ccn1	-16	72*	1	-1	34*	42*
CC(C)(C)N(Cc1ccccc1)C(=O)CSc1nnc(-c2cccs2)o1	8	-2	-1	0	.	.
CCOC(=O)C1=C(C)N=c2s/c(=C\c3cc(Br)ccc3OC(C)=O)c(=O)n2C1c1ccc(OC)cc1 (stereo unspecified)	-1	8	1	0	.	.
COc1cc(C(=O)NCc2ccc(C(=O)NCCc3ccccc3)cc2)cc(OC)c1OC	-5	11	-1	0	.	.
Fc1ccc(CNc2c(-c3cc4c(cc3Cl)OCO4)nc3cnccn23)cc1	-4	-5	1	0	.	.
O=C(NNC(=S)NCc1ccc(Cl)cc1)c1ccccn1	1	112*	4	-1	102*	100*
COc1ccc(-c2nc(NC(=O)c3nc4nc(C)cc(C)n4n3)sc2C)cc1	-2	-6	-1	0	.	.
O=C(O)CCC(=O)Nc1sc2c(c1C(=O)NCC1CCCO1)CCCC2 (stereo unspecified)	0	21	2	0	.	.
CCN1CCN(CCCOc2cc(C)c(Cl)cc2C)CC1	2	64*	-1	0	3	11
COc1ccc(S(=O)(=O)NCc2cccnc2)c2ccccc12	1	10	0	1	.	.
N#C/C(=C\c1ccc(/C=C(\C#N)c2nn(CCO)c(N)c2C#N)cc1)c1nn(CCO)c(N)c1C#N	-1	15	1	0	.	.
CC(=O)N1c2ccc(Br)cc2C2(O)NC(=S)NC12 (stereo unspecified)	17	-9	0	0	.	.
Fc1ccccc1CN1CCN(Cc2cccc3ccccc23)CC1	-12	74*	-1	0	19	-4
COc1cc(OC)c(C2C(C#N)=C(N)Oc3n[nH]c(C)c32)cc1Br (stereo unspecified)	8	-6	1	0	.	.
Cc1ccc(N(CC(=O)Nc2ccccn2)S(=O)(=O)c2ccccc2)cc1	-38	-1	0	1	.	.
CCc1ccc(N2C(=O)C(Cl)=C(NC3CCCCC3)C2=O)cc1	-4	64*	2	0	-5	6
C1=CCC(CN2CCN(Cc3ccc4c(c3)OCO4)CC2)CC1 (stereo unspecified)	-2	66*	0	1	7	19
C=CCOc1ccc2c3c(c(=O)oc2c1C)CCC3	-27	54*	-2	1	12	14
